# Measured values published in publication PMC5540273 (PLoS ONE, 2017).
# Legend:
# Details in all cases: concentration: 1 μM,replicates: in singlicate; n = 1
# ZAK = tested on: ZAK
# ZAP70 = tested on: ZAP70
# p38-alpha = tested on: T1, p38-alpha
# T1 construct: gene MAPK14
# p38-beta = tested on: T2, p38-beta
# T2 construct: gene MAPK11
# p38-delta = tested on: p38-delta
# p38-gamma = tested on: T3, p38-gamma
# T3 construct: gene MAPK12
# 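Also: KINOMEscan kinase panel screen.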
SMILES,%Inh (ZAK) [%],%Inh (ZAP70) [%],%Inh (p38-alpha) [%],%Inh (p38-beta) [%],%Inh (p38-delta) [%],%Inh (p38-gamma) [%]
O=C(NCC1CC1)c1ccc(-c2cc(C(=O)NC3CC3)ccc2F)cc1 [GW810445],0,0,55,0,0,29
COc1cccc(OC)c1C(=O)Nc1cccc(-c2nn3ccccc3c2-c2ccnc(Nc3cccc(F)c3)n2)c1 [GSK361065],66,0,21,90,11,24
COC(=O)c1cccc(NC(=O)NC2CCN(c3ccnc(Nc4cc(OC)c(OC)c(OC)c4)n3)C2)c1 (stereo not drawn) [GSK1379767],3,17,37,0,22,0
Cn1ccc2ncnc(Oc3ccc(NC(=O)Nc4ccnc(C(F)(F)F)c4)c(Cl)c3)c21,17,0,18,0,25,0
CN1CCN(CCNc2nc3cc(Oc4ccc(NC(=O)Nc5cc(C(F)(F)F)ccc5F)cc4)ccc3[nH]2)CC1.Cl.Cl [GW768504],2,12,0,7,0,27
CCNCC(Cc1ccccc1)NC(=O)c1cc(Br)c(-c2ccnc3[nH]ccc23)s1.Cl.Cl (stereo not drawn) [GSK1383280],15,0,11,0,53,0
CC(=O)Nc1nc2cnc(Nc3cc(NC(=O)c4cccc(CC(C)(C)C#N)c4)ccc3C)nc2s1,0,5,100,100,43,74
COc1cc2c(Nc3ccc(NC(=O)c4ccccc4)cc3)ncnc2cc1OCCCN1CCOCC1 [GSK301329],8,0,0,0,11,0
CS(=O)(=O)c1cccc(CNc2nc(Nc3ccc4c(c3)[C@@H]3C[C@@H]4CNC3=O)ncc2C(F)(F)F)c1,0,58,0,0,69,10
COc1cccc(C2=C(Nc3cccc(Cl)c3)C(=O)NC2=O)c1 [SB-341556],16,1,0,0,11,0
CS(=O)(=O)Nc1ccc(-c2ccnc3[nH]ccc23)cc1 [GSK993273],13,0,0,0,48,41
C[C@@H]1CCN(C(=O)N2CCCC2)C[C@@H]1N(C)c1ncnc2[nH]ccc12,12,0,5,2,25,10
CSc1nccc(-c2c(-c3ccc(F)cc3)ncn2CCCN2CCOCC2)n1.Cl [SB-217146],0,8,67,0,0,2
C[C@@H](Oc1cc(-n2cnc3ccc(-c4ccncc4)cc32)sc1C(N)=O)c1ccccc1Cl [GSK483724],21,61,1,0,39,0
COC(=O)Nc1nc2cc(Oc3ccc(NC(=O)Nc4cc(C(F)(F)F)ccc4Cl)cc3)ccc2[nH]1.Cl [GW697465],98.4,0,83,45,48,0
CS(=O)c1ccc(-c2coc3ccc(-c4n[nH]c(=O)o4)cc23)cc1 (stereo not drawn),0,1,10,9,0,0
O=C(Nc1ccc(Oc2ccc3nc(NC(=O)C4CC4)cn3n2)c(F)c1)c1cccn(-c2ccccc2)c1=O,77,0,4,9,0,87
CNC(=O)c1ccccc1Nc1nc(Nc2cccc(CS(C)(=O)=O)c2)ncc1C.O=CO [GSK1520489],0,0,0,0,2,0
Cn1ccc2ncnc(Oc3ccc(NC(=O)Nc4cncc(C(F)(F)F)c4)c(Cl)c3)c21,0,0,47,30,0,0
C[C@@H](Oc1cc(-n2cnc3cc(-c4cnn(C)c4)ccc32)sc1C(N)=O)c1ccccc1Cl [GSK580432],6,0,0,0,0,0

SMILES,%Inh (ZAK) [%],%Inh (ZAP70) [%],%Inh (p38-alpha) [%],%Inh (p38-beta) [%],%Inh (p38-delta) [%],%Inh (p38-gamma) [%]
CN(c1ccc2c(c1)nc(NCc1ccc(F)cc1)n2C)c1ccnc(Nc2ccc(CS(C)(=O)=O)cc2)n1.Cl [GW813244],41,13,13,6,0,44
O=C(Nc1cccc(C(F)(F)F)c1)c1cccc(Oc2ccc3nccn3n2)c1,35,15,0,0,0,27
c1ccc(Oc2ccc(Nc3ccnc4ccc(-c5ccccn5)cc34)cc2)cc1 [GW407034],53,0,0,4,19,0
CN(c1cccc(CNc2nc(Nc3ccc4c(c3)CC(=O)N4)ncc2C(F)(F)F)c1)S(C)(=O)=O,0,0,0,0,11,9
COc1cccc(CNC(=O)NC2CCN(c3ccnc(Nc4cc(OC)c(OC)c(OC)c4)n3)C2)c1 (stereo not drawn) [GSK1379765],26,43,12,0,44,1
Cc1ccc(CC(=O)N2CCc3cc(-c4cn(C)c5ncnc(N)c45)ccc32)cc1 [GSK2634758],21,0,0,0,8,0
COc1cc2nccc(Nc3ccc(Oc4ccccc4)cc3)c2cc1OC.Cl [GI261656],55,0,0,0,20,0
C[C@@H](Oc1cc(-n2cnc3cc(-c4ccncc4)ccc32)sc1C(N)=O)c1ccccc1Cl [GSK479719],0,15,71,0,14,0
Cl.Nc1n[nH]c2cc(-c3ccccn3)ccc12 [GSK2189892],14,0,0,0,22,4
COC(=O)c1cccc(NC(=O)NC2CCN(c3ccnc(NCc4ccc(F)cc4)n3)CC2)c1 [GSK1379860],0,0,0,0,34,0
CCN1CCN(CCCC(=O)Nc2n[nH]c3nc(-c4ccc(O)cc4)c(Br)cc23)CC1 [SB-731579],0,0,2,0,30,0
Cn1cc(-c2cccc3c(N)c(C(N)=O)nnc23)cn1,0,9,2,16,6,27
CCCC(=O)Nc1n[nH]c2ncccc12 [SB-601436],20,0,0,0,0,13
Cn1ccc2ncnc(Oc3ccc(NC(=O)Nc4cnn(C(C)(C)C)c4)c(Cl)c3)c21,0,6,91.6,28,3,24
CCOC(=O)N1CCC(n2cnc(-c3ccc(F)cc3)c2-c2ccnc(N)n2)CC1 [SB-219952],9,14,95.3,34,0,23
Cl.c1ccc(Oc2ccc(Nc3ccnc4cc(-c5ccc(CN6CCNCC6)o5)ccc34)cc2)nc1 [GW567142],60,0,12,0,39,5
CC(C(=O)NC1CCN(c2ccnc(Nc3ccc(F)cc3)n2)C1)c1ccc(Cl)cc1 (stereo not drawn) [GSK1379713],5,0,8,0,5,0
Cc1n[nH]c2cc(Nc3ccnc(Nc4cccc(CN5CCOCC5)c4)n3)ccc12 [GW682569],14,17,11,0,28,0
Cc1ccn2nc(-c3ccc(F)cc3)c(-c3ccncc3)c2c1.Cl [GW457859],0,0,99.7,18,52,30
Cc1ccc2c(-c3ccnc(Nc4ccc(C(F)(F)F)cc4)n3)cnn2n1 [GW819776],0,15,0,0,0,44
